These results are taken from PubChem BioAssay (Tox21).

Records with an inconclusive call do not appear. Entries that show only a call come without a potency. The source made the active and inactive calls. The call rests on the fitted dose curve; in most records, active means well fitted activation curve with a large enough effect in the repeat runs; inconclusive means weak or mixed curves; inactive means no such curve, though single readings can be large or run the other way.
Potency means the concentration at half of the fitted maximal effect.

The target of this experiment is Nuclear receptor subfamily 1 group I member 3 (Homo sapiens) (UniProt Q14994). The experiment is described as follows: qHTS assay to identify small molecule agonists of the constitutive androstane receptor (CAR) signaling pathway (AID 1224839). Further: nearly all actives have a fitted effect of over 15% in size.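 On activation: HepG2 cells stably carrying human CAR and a CYP2B6 luciferase reporter.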 The settings on record: HepG2 hCAR CYP2B6-luciferase, agonist mode, 24 h; series mostly up to 92.4 µM. The text has this: National Center for Advancing Translational Sciences [NCATS] NIH Chemical Genomics Center [NCGC] U.S. Environmental Protection Agency [EPA] National Institutes of Environmental Health Sciences [NIEHS] National Toxicology Program [NTP] Assay overview: The constitutive androstane receptor (CAR) is a nuclear receptor which regulates multiple drug metabolizing enzymes (DMEs) and transporters. Activating CAR will generally increase the transcription and subsequent translation of CYP2B6 and CYP3A4. These two DMEs represent about 50% of the drug metabolizing potential in the body. […] Recently, there have also been studies performed indicating CARs role in energy metabolism and cancer therapy. Therefore, inducing CARs activity could have a potential effect on diabetes and cancer. Identifying environmental toxins and compounds which modulate CAR, through the use of the Tox21 10K compound collection, will be an important step in determining the toxicity and potential therapeutic effects these factors will have on the human body.
Sequence of Nuclear receptor subfamily 1 group I member 3 (Homo sapiens) (Q14994 whole entry, looked up): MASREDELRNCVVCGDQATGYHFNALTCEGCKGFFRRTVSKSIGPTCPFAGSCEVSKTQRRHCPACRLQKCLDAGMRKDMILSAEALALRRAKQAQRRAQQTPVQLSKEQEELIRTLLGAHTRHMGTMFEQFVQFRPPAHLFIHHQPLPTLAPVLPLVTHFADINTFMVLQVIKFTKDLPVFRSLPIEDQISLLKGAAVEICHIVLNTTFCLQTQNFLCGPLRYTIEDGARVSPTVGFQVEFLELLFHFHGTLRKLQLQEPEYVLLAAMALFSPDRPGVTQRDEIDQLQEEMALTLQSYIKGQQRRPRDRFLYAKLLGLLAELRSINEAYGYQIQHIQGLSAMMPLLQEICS
Assay Protocol Summary: A double-stable (hCAR and CYP2B6-2.2kb) transfected cell line, derived from human hepatoma (HepG2) cells, was utilized for the duration of the quantitative high-throughput screens. The HepG2-CYP2B6-hCAR cells suspended in DMEM culture medium supplemented with 10% FBS, 5 ug/mL blasticidin, 0.5 mg/mL geneticin, 100 U/mL penicillin and 100 ug/mL streptomycin were dispensed at 2500 cells/4 uL/well in 1536-well white solid bottom plates using a Multidrop Combi. After the assay plates were incubated at 37 C/5% CO2 for 4 hrs, 23 nL of compounds at 15 concentrations (from 5-48 columns) or positive control (from 1 to 4 columns) were transferred to the assay plates using a Pintool station. One uL of PK11195, was added using a Flying Reagent Dispenser to generate a final concentration of 0.75 uM PK11195 inside each well. After a 24 hr incubation period at 37 C/5% CO2, four uL of ONE-Glo reagent was added into the assay plates using a Flying Reagent Dispenser. After a 30 min incubation period at room temperature, the luminescence intensity in the assay plates was measured using a ViewLux plate reader.
(qHTS replaces the single test concentration by a dilution series.)
For `Nc1cccc2c(N)cccc12`, the Potency was 24.3 µM (active). As for `O=C1NC(=O)c2cccc3cccc1c23`, the entry is “inactive”. In the case of `COc1ccc(N)c([N+](=O)[O-])c1` it was “inactive”; in that of `Cc1c[nH]c2ccccc12`, “inactive”. As for `O=c1[nH]c2cc(C(F)(F)F)c(N3CCOCC3)cc2n(CP(=O)(O)O)c1=O`, the entry is “inactive”. Regarding `Nc1ccc(NC(=O)c2ccc(N)cc2)cc1`, the Potency entry is “inactive”. Consider `CC(=O)OC(C)C[N+](C)(C)C` (stereo not given), for which the Potency entry was “inactive”. On to `O[C@@H](CNC[C@H](O)[C@H]1CCc2cc(F)ccc2O1)[C@@H]1CCc2cc(F)ccc2O1`, for which the Potency result is “inactive”. For the molecule `CCN(Cc1cccc(S(=O)(=O)O)c1)c1ccc(C(=C2C=CC(=[N+](CC)Cc3cccc(S(=O)(=O)O)c3)C=C2)c2ccccc2S(=O)(=O)[O-])cc1`, the Potency result is “inactive”. Turning to `CC(C)(C(=O)c1cccnc1)c1cccnc1`, the Potency entry is “inactive”. As for `CC(C)COC(=O)COc1cc(Cl)c(Cl)cc1Cl`, the entry is “inactive”; as for `Cc1ccc(N(CCO)CCO)cc1`, “inactive”; as for `CC(C)c1ccc(C#N)cc1`, “inactive”. As for `O=C(Nc1ccc(C(=O)O)c(O)c1)c1ccccc1`, the entry is “inactive”; as for `Oc1ccc2c(c1)Cc1ccccc1-2`, 61.1 µM (active); as for `O=C(NC(Cc1cc(=O)[nH]c2ccccc12)C(=O)O)c1ccc(Cl)cc1` (stereo not given), “inactive”.

For the molecule `CC(C)(C)C1(CCc2ccc(Cl)cc2)CO1` (stereo not given), the Potency entry was “inactive”.

`BrC(Br)C(Br)Br`: the Potency entry was “inactive”. As for `CC(C)C(O)C(C)(C)CO` (stereo not given), the Potency entry was “inactive”. Turning to `COc1cc(NS(=O)(=O)c2ccc(N)cc2)nc(C)n1`, the Potency entry was “inactive”.

In the case of `O=C1c2ccccc2C(=O)c2c(O)ccc(O)c21`, the Potency was 48.6 µM (active).

Take `CCOC(=O)Oc1ccc(CCNC(=O)[C@H](CCSC)NC(C)=O)cc1OC(=O)OCC`: the Potency entry is “inactive”. In the case of `O=C(O)CNC(=O)c1ccccc1I` it was “inactive”; in that of `O=S(=O)(Cl)c1c(Cl)cccc1Cl`, “inactive”. In the case of `N[C@@H](Cc1cc(I)c(O)c(I)c1)C(=O)O` it was “inactive”; in that of `COc1ccc(-c2cc(C(F)F)nn2-c2ccc(S(N)(=O)=O)cc2)cc1F`, “inactive”. In the case of `CCC(CO)(CO)[N+](=O)[O-]` it was “inactive”; in that of `CC(=O)N[C@@H](Cc1ccc(O)cc1)C(=O)O`, “inactive”. For the molecule `COC(=O)CC(C(C)=O)C(=O)OC` (stereo not given), the Potency entry is “inactive”. As to `NC(=O)CCCCC(N)=O`, the Potency entry is “inactive”. As for `O=C(O)c1ccc(O)cc1O`, the Potency entry was “inactive”. As for `Nc1ccc(N=Nc2ccc(N)cc2)cc1`, the entry is “inactive”. In the case of `C=C(C)C(=O)OCCC(F)(F)C(F)(F)C(F)(F)C(F)(F)C(F)(F)C(F)(F)F` it was “inactive”.

With `CCCCCCCC(=O)Oc1c(Br)cc(C#N)cc1Br`, the Potency result is “inactive”. As for `CCCc1nc2c(C)cc(-c3nc4ccccc4n3C)cc2n1Cc1ccc(-c2ccccc2C(=O)O)cc1`, the entry is “inactive”; as for `O=c1[nH][nH]c(=O)c2cc([N+](=O)[O-])ccc12`, “inactive”; as for `O=C(c1ccccc1)C1CCC1`, “inactive”.

`CC(=O)OCC(=O)[C@@]1(OC(C)=O)[C@@H](C)C[C@H]2[C@@H]3C[C@H](F)C4=CC(=O)C=C[C@]4(C)[C@@]3(F)[C@@H](O)C[C@@]21C`: the Potency entry was “inactive”. As for `CC1=CC[C@@]23C[C@@H]1C(C)(C)[C@@H]2CC[C@H]3C`, the entry is “inactive”; as for `CC[C@H]1OC(=O)[C@H](C)[C@@H](O[C@H]2C[C@@](C)(OC)[C@@H](O)[C@H](C)O2)[C@H](C)[C@@H](O[C@@H]2O[C@H](C)C[C@H](N(C)C)[C@H]2O)[C@](C)(O)C[C@@H](C)CN(C)[C@H](C)[C@@H](O)[C@]1(C)O`, “inactive”.
